Results published in PubChem BioAssay (NCI).
This is part of a sample that, as a whole, favours compounds with a hit. Of some 79,000 tested, about 15% had one in any assay. Activity calls are given as the source filed them. Rule as the data show it: active = growth inhibition above about 70%; inactive = the rest.

What was measured:
[1] = NCI Yeast Anticancer Drug Screen. Data for the rad52 strain (AID 147);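 also: 0% = growth of vehicle-treated control cultures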; conditions: S. cerevisiae rad52 mutant growth inhibition, hits give high values
Outline: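 The repair-mutant yeast strain was incubated with compounds, then growth was read and inhibition derived relative to vehicle.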

[2] = NCI Yeast Anticancer Drug Screen. Data for the wt1 strain (AID 149);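 also: 0% = growth of vehicle-treated wt1 cultures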; conditions: S. cerevisiae wt1 strain (SPY 50644) growth inhibition, hits give high values
Outline: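 Each compound is tested on wt1 yeast and the loss of growth versus vehicle gives the inhibition value.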

[3] = NCI Yeast Anticancer Drug Screen. Data for the rad50EPP+ strain (AID 151);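 also: 0% = growth of vehicle-treated control cultures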; conditions: S. cerevisiae rad50 mutant strain, hits give high values
Outline: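 Vehicle-normalised growth inhibition; rad50EPP+ yeast strain, altered in DNA damage repair, compound-treated.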

[4] = NCI Yeast Anticancer Drug Screen. Data for the mgt1 strain (AID 153); conditions: S. cerevisiae mgt1 mutant growth inhibition, hits give high values
Outline: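 Vehicle-normalized growth inhibition is determined in mgt1 yeast, a strain selected for a defined alteration in DNA repair or cell cycle control.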

[5] = NCI Yeast Anticancer Drug Screen. Data for the rad50 strain (AID 155);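 also: 0% = growth of vehicle-only cultures of the same strain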; conditions: S. cerevisiae rad50 strain growth inhibition, hits give high values
Outline: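 Vehicle-treated cultures provide the reference for the growth inhibition reported for compound-exposed, repair-deficient yeast.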

[6] = NCI Yeast Anticancer Drug Screen. Data for the mec2-1 strain (AID 157); conditions: S. cerevisiae mec2-1 strain, hits give high values
Outline: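 Mutant yeast (mec2-1) grown with compound; growth inhibition relative to vehicle control reported.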

[7] = NCI Yeast Anticancer Drug Screen. Data for the rad14 strain (AID 159);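 also: 0% = growth of vehicle-treated control cultures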; conditions: S. cerevisiae rad14 strain growth inhibition, hits give high values
Outline: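 Inhibition of growth is reported for a repair-deficient yeast mutant following compound treatment, calculated relative to cultures that received vehicle.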

[8] = NCI Yeast Anticancer Drug Screen. Data for the sgs1 mgt1 strain (AID 161);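 also: 0% = growth of cultures given vehicle only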; conditions: S. cerevisiae sgs1 mgt1 strain, hits give high values
Outline: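 Compounds are added to genetically altered yeast, and growth is compared with cultures given vehicle alone to give percent inhibition.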

[9] = NCI Yeast Anticancer Drug Screen. Data for the CLN2oe strain (AID 163);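 also: 0% = growth of vehicle-only control cultures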; conditions: S. cerevisiae CLN2oe strain, hits give high values
Outline: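 Compounds are applied to yeast harbouring a defined cell-cycle control change; reduced growth compared with vehicle-treated controls gives the value.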

[10] = NCI Yeast Anticancer Drug Screen. Data for the cln2 rad14 strain (AID 165);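 also: 0% = growth equal to vehicle treated cultures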; conditions: S. cerevisiae cln2 rad14 strain, hits give high values
Outline: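 Readout is yeast growth inhibition versus vehicle-treated controls, using a strain with cln2 and rad14 alterations exposed to compound.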

[11] = NCI Yeast Anticancer Drug Screen. Data for the bub3 strain (AID 167); conditions: S. cerevisiae bub3 mutant strain, hits give high values
Outline: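 Mutant yeast screening strain plus compound; vehicle-treated cultures serve as the 0% inhibition reference.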

[12] = NCI Yeast Anticancer Drug Screen. Data for the wt2 strain (AID 169); conditions: S. cerevisiae wt2 strain growth inhibition, hits give high values
Outline: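 Against vehicle-treated controls, the growth of yeast exposed to each compound was compared, and the inhibition was recorded.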

[13] = NCI Yeast Anticancer Drug Screen. Data for the mlh1 strain (AID 171);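 also: 0% = growth of vehicle-treated control cultures of the same strain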; conditions: S. cerevisiae mlh1 strain growth inhibition, hits give high values
Outline: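 Measured: yeast growth. Reference: vehicle-treated controls. Organism: strain with a defined alteration affecting DNA damage repair or cell cycle control, treated with compound.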

[14] = NCI Yeast Anticancer Drug Screen. Data for the sgs1 strain (AID 173);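 also: 0% = growth of vehicle-only control cultures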; conditions: S. cerevisiae sgs1 mutant, hits give high values
Outline: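 Each compound was added to cultures of the altered yeast strain. Growth was recorded, and inhibition was derived by comparison with vehicle controls.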

[15] = NCI Yeast Anticancer Drug Screen. Data for the mlh1 rad18 strain (AID 175); conditions: S. cerevisiae mlh1 rad18 strain growth inhibition, hits give high values
Outline: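 Genetically defined yeast (DNA repair-deficient) exposed to compounds; growth inhibition determined relative to vehicle.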

[16] = NCI Yeast Anticancer Drug Screen. Data for the rad18 strain (AID 177); conditions: S. cerevisiae rad18 mutant growth inhibition, hits give high values
Outline: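 Vehicle-treated cultures served as the baseline for scoring compound-induced growth inhibition in DNA-repair-mutant yeast.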

[17] = at 5.0 µM (retest, dose inferred, filed as 0.5)
[18] = at 50.0 µM (retest, dose inferred, filed as 5.0)

Measured: growth inhibition

CCCCC/C(=C(\C#N)C(=O)OCC)c1ccccc1
inactive: [1]; at 1.2 µM -2% | [1]; at 3.7 µM -1% | [1]; at 11.0 µM 1% | [1]; at 33.0 µM 7% | [1]; at 100.0 µM 9% | [2]; at 1.2 µM -2% | [2]; at 3.7 µM -2% | [2]; at 11.0 µM -1% | [2]; at 33.0 µM -4% | [2]; at 100.0 µM -4% | [3]; at 1.2 µM 3% | [3]; at 3.7 µM 3% | [3]; at 11.0 µM 13% | [3]; at 33.0 µM 26% | [4]; at 1.2 µM -3% | [4]; at 3.7 µM -2% | [4]; at 11.0 µM -3% | [4]; at 33.0 µM -2% | [4]; at 100.0 µM 7% | [5]; at 1.2 µM -1% | [5]; at 3.7 µM -1% | [5]; [17] 7% | [5]; at 11.0 µM 4% | [5]; at 33.0 µM 7% | [5]; [18] -4% | [5]; at 50.0 µM -7% | [5]; at 100.0 µM -6% | [6]; at 1.2 µM -7% | [6]; at 3.7 µM -5% | [6]; [17] -5% | [6]; at 11.0 µM -3% | [6]; at 33.0 µM 0% | [6]; [18] -4% | [6]; at 50.0 µM 28.4% | [6]; at 100.0 µM 6% | [7]; at 1.2 µM -1% | [7]; at 3.7 µM -2% | [7]; at 11.0 µM 1% | [7]; at 33.0 µM 8% | [7]; at 100.0 µM 5% | [8]; [17] -1% | [8]; [18] 33% | [8]; at 50.0 µM 36.5% | [9]; at 1.2 µM -2% | [9]; at 3.7 µM -5% | [9]; at 11.0 µM -5% | [9]; at 33.0 µM -4% | [9]; at 100.0 µM 4% | [10]; [17] -7% | [10]; [18] 13% | [10]; at 50.0 µM -99% | [11]; at 1.2 µM 0% | [11]; at 3.7 µM 2% | [11]; [17] 1% | [11]; at 11.0 µM 6% | [11]; at 33.0 µM 11% | [11]; [18] 7% | [11]; at 50.0 µM 52.4% | [11]; at 100.0 µM 14% | [12]; at 1.2 µM -3% | [12]; at 3.7 µM -4% | [12]; at 11.0 µM -3% | [12]; at 33.0 µM -3% | [12]; at 100.0 µM 1% | [13]; at 1.2 µM -2% | [13]; at 3.7 µM 1% | [13]; at 11.0 µM 5% | [13]; at 33.0 µM 10% | [13]; at 100.0 µM 18% | [14]; at 1.2 µM -1% | [14]; at 3.7 µM 2% | [14]; at 11.0 µM 2% | [14]; at 33.0 µM 8% | [14]; at 100.0 µM 17% | [15]; [17] -6% | [15]; [18] 64% | [15]; at 50.0 µM 44.4% | [16]; at 1.2 µM 1% | [16]; at 3.7 µM 3% | [16]; at 11.0 µM 2% | [16]; at 33.0 µM 8% | [16]; at 100.0 µM 14%
active: [3]; at 100.0 µM 78%
